SMILES strings stand for the structures. Where “and” joins values, the source holds several entries; their conditions need not be identical. Equal values may be shown once. Inconclusive results are not listed. The source holds several records for some structures; these can differ, active in one and inactive in another. Calls of active or inactive are those of the source. Calls follow the shape of the dose curve; as a rule, active = well fitted inhibition curve with a large enough effect; inconclusive = small, poorly fitted or top-dose-only effect; inactive = flat fitted curve, though single readings scatter.
% is scaled to controls: 0 for no effect and ±100 for the full control effect; potency is read from the fitted curve at half-maximal effect.

This assay has as its system NIH3T3. Briefly: Cytotoxic Profiling of Annotated Libraries Using Quantitative High-Throughput Screening (AID 1296008). Also: nearly all actives have a fitted effect of over 60% in size. As to conditions: Five cell lines viability, CellTiter-Glo ATP luminescence, 48-72 h; max response: hits give low values. The method, boiled down:
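Cytotoxicity was measured as CellTiter-Glo ATP luminescence, read after 10 min at room temperature. Compound treatment of the cells lasted 48 or 72 hr at 37 degrees Celsius in a qHTS format.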
A general note: In ATP-based viability assays light output follows the ATP content of the culture.
Consider `COc1nccc(-c2c(-c3ccc(F)cc3)ncn2C2CCC(O)CC2)n1` (stereo not given), for which the max response is -1.87% (inactive).

Consider `O=C1C(c2c(O)[nH]c3ccccc23)=Nc2ccccc21`, for which the max response was 2.3% (inactive) and the call was inactive.

Consider `COc1cc(Nc2nc3ccccc3nc2NS(=O)(=O)c2ccc(NC(=O)c3ccc(C)c(OC)c3)cc2)cc(OC)c1`, for which the max response is -5.22% (inactive) and the result was inactive.

`COc1ccc(-c2ccc3ncc4c(c3c2)n(-c2ccc(N3CCNCC3)c(C(F)(F)F)c2)c(=O)n4C)cn1`: the Potency was 0.0053 µM (active).

For `NS(=O)(=O)c1cc(Cl)c(Cl)c(S(N)(=O)=O)c1`, the max response was -19% (inactive) and 0.0909% (inactive).

Take `CN1C(=O)C(Cc2c[nH]c3ccccc23)NC1=S` (stereo not given): the max response is -1.6% (inactive) and -5.02% (inactive).

Turning to `CN1c2ccccc2C(=O)N2CCc3c([nH]c4ccccc34)C21` (stereo not given), the max response was -8.68% (inactive).

Turning to `CNC(=O)c1c(-c2ccc(F)cc2)oc2cc(N(CCO)S(C)(=O)=O)c(C3CC3)cc12`, the max response is -17.1% (inactive).

In the case of `CC1CCN(c2cc(N3CCN(C)CC3)ccc2NC(=O)c2cc(C#N)c[nH]2)CC1`, the max response is 3.51% (inactive) and 0.269% (inactive).

As for `COc1ccnc(CS(=O)c2nc3ccc(OC(F)F)cc3[nH]2)c1OC` (stereo not given), the max response was -24% (inactive) and the outcome was inactive.

On to `c1cc(OCCN2CCCCC2)cc(-c2n[nH]c3ccc(-c4ncn[nH]4)cc23)c1`, for which the max response was -3.48% (inactive) and 4.45% (inactive).

Regarding `CCOC(=O)[C@H](CCc1ccccc1)N[C@@H](C)C(=O)N1CCCC1C(=O)O` (stereo not given in full), the call was inactive.

For `Cc1ccccc1-n1c(Cn2nc(-c3cccc(O)c3)c3c(N)ncnc32)nc2cccc(C)c2c1=O`, the max response is -4.97% (inactive) and the outcome was inactive.

Regarding `CC(C)(OCc1nn(Cc2ccccc2)c2ccccc12)C(=O)O`, the max response is 2.54% (inactive) and 3.58% (inactive).

Turning to `Nc1ccc(-c2ccc3ncc4ccc(=O)n(-c5cccc(C(F)(F)F)c5)c4c3c2)cn1`, the Potency is 20.9 nM (active) and 103 nM (active).

Take `Cc1ccccc1C(C(=O)NC1CCCCC1)N(C(=O)CNc1ccc(C#N)cc1)c1cccc(F)c1` (stereo not given): the max response is -3.8% (inactive) and -0.279% (inactive).

With `O=c1cc(-c2ccc(O)c(O)c2)oc2cc(O)cc(O)c12`, the max response was 3.33% (inactive).

Regarding `COc1nc(C)cnc1NS(=O)(=O)c1cccnc1-c1ccc(-c2nnco2)cc1`, the max response is -2.15% (inactive) and the compound was called inactive.

In the case of `O=C(c1ccc(C(=O)N2CCC(N3CCCC3)CC2)c(Nc2ccccc2)c1)N1CCC(N2CCCC2)CC1`, the max response was -1.45% (inactive) and the call was inactive.

Consider `CC(C)CNc1ccnc(NCc2csc(-c3ccccc3)n2)n1`, for which the Potency is 23.1 µM (active) and the max response is -17.2% (inactive).

On to `CC1=C(C(=O)Nc2cc3cn[nH]c3cc2F)C(c2ccc(C(F)(F)F)cc2)CC(=O)N1` (stereo not given), for which the max response is -7.07% (inactive).

Turning to `CC(=O)N1CCN(c2ccc(OCc3nn(C)c(C)c3-c3cccc4c(CCCOc5cc(C)c(Cl)c(C)c5)c(C(=O)O)n(Cc5cccnc5)c34)cc2)CC1`, the outcome was inactive.

Turning to `c1ccc(CNc2nc(N3CCOc4ccccc43)nc3c2CCCC3)cc1`, the max response was 3.56% (inactive) and the call was inactive.

Regarding `Cn1c(=O)c(-c2c(Cl)cccc2Cl)cc2cnc(Nc3cccc(C(=O)O)c3)nc21`, the max response is 3.27% (inactive) and the result was inactive.

Regarding `CCN1C[C@H](C)n2c(c(O)c3c(=O)n(Cc4ccc(F)c(Cl)c4)nc(C(=O)NC)c32)C1=O`, the max response was 0.921% (inactive) and -1.89% (inactive).

For the compound `COc1ccc(CCC(=O)Nc2nc3ccc(Cl)cc3s2)cc1OC`, the max response was -12.1% (inactive) and the call was inactive.

Regarding `Cc1cc2c(cc1C1(c3ccc(C(=O)O)cn3)CC1)C(C)(C)CCC2(C)C`, the compound was called inactive.

With `COc1cc2ncnc(Nc3cc(Br)c(O)c(Br)c3)c2cc1OC`, the max response was -4.77% (inactive) and the call was inactive.

Regarding `O=C(O)CCNc1cc(N2CCc3ccccc3CC2)nc(-c2ccccn2)n1`, the max response was -1.17% (inactive) and -17.2% (inactive) and -11.6% (inactive).

On to `CN1CCC(COc2cnc(-c3cccc(Cn4nc(-c5cccc(C#N)c5)ccc4=O)c3)nc2)CC1`, for which the Potency is 16.4 µM (active) and the max response is -5.81% (inactive).

Regarding `C[C@@]1(c2cc(-c3cncnc3)c(F)cc2F)CCSC(N)=N1`, the max response was -1.07% (inactive) and the outcome was inactive.

For `C[C@H](c1ccc(F)cc1CCCC(=O)O)N(c1cc(F)ccc1F)S(=O)(=O)c1ccc(Cl)cc1`, the max response is -19.7% (inactive) and 4.43% (inactive).

For the origin of these results see PubChem BioAssay (NCATS).
